# Experimental data as given in PubChem BioAssay.
# Records with an inconclusive call do not appear. Values without a mark were called inactive.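 The calls were made as follows, unless noted: active = cell viability at or below a set limit in both duplicate runs, the limit being the all-compound median minus 4 SD (cut at about 23% in these data, passing the limit was not always enough); inconclusive = no clear call, values can overlap the other calls; inactive = the rest.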
# Assay: viability of HCT116 without oncogenic beta-catenin – human colon tumor cells, pilot screen (AID 823);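 also: 0% = wells killed by 20 µM Hyamine and 100% = untreated DMSO cell wells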
# Settings: HCT116 beta-catenin knockout viability, CellTiter-Glo, 60 h; at 10 µM; hits give low values
row,Compound,viability
1,CCOc1ccc(N(CC(=O)Nc2ccc(C)c(C)c2)S(=O)(=O)c2c(C)noc2C)cc1,27.4%
2,CCCn1c(OC)nc2c1c(=O)n(C)c(=O)n2C,107%
3,COc1cc2[nH]c(=O)n(CCCCCC(=O)N3CCN(c4ccccn4)CC3)c(=O)c2cc1OC,73.2%
4,CCOc1ccc(N(CC(=O)NC2CCCCC2)S(=O)(=O)c2c(C)noc2C)cc1,95.5%
5,O=C(c1ccco1)N1CCN(C(=O)c2sccc2-c2ccccc2)CC1,94.6%
6,CCSC1=C(C#N)C(c2ccccc2OC)CC(=O)N1 (stereo not drawn),94.1%
7,CCOC(=O)Cn1nc(-c2ccc(Cl)cc2)cc1N,102%
8,CC(C(=O)N1CC2(C)CC1CC(C)(C)C2)N1C(=O)c2ccccc2C1=O (stereo not drawn),82.1%
9,COc1cccc(N(C(C)=O)c2nc(C)cc(C)c2C#N)c1,109%
10,COc1cccc(NC(=O)c2ccco2)c1,107%
11,Cc1ccc(Cn2c(CN3CCOCC3)nc3c2c(=O)n(C)c(=O)n3C)cc1,92.4%
12,CCOc1ccc(NC(=O)CSc2nccn2C)cc1,106%
13,Cc1nc2ccc(Br)cn2c1NC(C)(C)C,89.2%
14,COc1ccccc1C(=O)NCCc1nc2ccccc2n1C,105%
15,Cn1ccnc1SCC(=O)Nc1ccc2ccccc2c1,96.8%
16,c1nc(NCC2(N3CCOCC3)CCCCC2)c2ccsc2n1,78.8%
17,Cc1noc(C(=O)Nc2ccc3c(c2)OCO3)c1Cl,95.9%
18,Cc1ccc(S(=O)(=O)N2CCOCC2)cc1C(=O)Nc1nc(-c2cccnc2)cs1,96.8%
19,Cc1cccc(C)c1OCc1nnc(SCC(=O)Nc2ccccc2F)o1,98.8%
20,CCN(CC)CCCN1C(=O)C(O)=C(C(=O)c2ccco2)C1c1ccc(C)o1 (stereo not drawn),97.4%

row,Compound,viability
1,Cc1ccc(S(=O)(=O)C(C#N)c2nc3ccccc3nc2N2CCCCC2)cc1 (stereo not drawn),93.8%
2,C(/CCc1ccccc1)=N\n1cnnc1,102%
3,CCOCCCNC(=O)C(c1ccccc1)N(Cc1ccc2c(c1)OCO2)C(=O)CNC(C)=O (stereo not drawn),98.6%
4,COc1ccccc1N1CCN(c2cc(=O)n(Cc3ccc(F)cc3)c(=O)[nH]2)CC1,33.6%
5,CNC(=O)C1C2C=CC3(O2)C1C(=O)N(C1CC1)C3C(=O)NCc1ccc(OC)cc1 (stereo not drawn),96.3%
6,CCCSc1nc2c(cnn2-c2ccc(C)cc2)c(=O)[nH]1,40.5%
7,Nn1c(Cc2ccccc2F)nnc1SCC(=O)N1CC(=O)Nc2ccccc21,114%
8,CCc1ccc(N2CC(C(=O)OCC(=O)NC3CCS(=O)(=O)C3)CC2=O)cc1 (stereo not drawn),96.5%
9,Cc1ccccc1Cn1ccc(NC(=O)c2onc(C)c2Cl)n1,103%
10,O=C(CSc1ccc2nnc(-c3ccccc3)n2n1)N1CCN(c2ccccc2)CC1,101%
11,CC(C)C(NC(=O)c1ccc(S(=O)(=O)N2CCOCC2)cc1)c1nc2ccccc2[nH]1 (stereo not drawn),100%
12,Cc1ccc(SCC(=O)NCCN2C(=O)CSC2=O)c(C)c1,111%
13,N#Cc1c2n(c(=O)[nH]c1=O)CCCCC2,99.5%
14,CCN(C1CCCCC1)S(=O)(=O)c1ccc(S(=O)(=O)N2CCN(CCC#N)CC2)cc1,86.6%
15,COc1cccc2c(=O)c3c(cnn3C)n(C)c12,87.1%
16,Cc1nnc(N2C(=O)C(O)=C(C(=O)c3ccco3)C2c2ccc(F)cc2)s1 (stereo not drawn),106%
17,CC1(C)CC(=O)C(C=NCC2CCNCC2)=C(O)C1,92.2%
18,CCOC(=O)C(C)Sc1nnc(Cc2cc(=O)[nH]c(=O)[nH]2)n1-c1ccc(Cl)cc1 (stereo not drawn),104%
19,O=C(CS(=O)(=O)Cc1ccccc1)Nc1nc2ccccc2s1,101%

# Assay: viability of PTEN-null HCT116 cells – cell-based, HCT116 clonal line, CellTiter-Glo, pilot screen (AID 824;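 active = viability at or below 27.92% in each of two runs, the all-compound median minus 4 SD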;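 also: 0% = 20 µM Hyamine control and 100% = vehicle cell control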)
# Settings: HCT116 PTEN-deleted viability, 60 h, at 10 µM, hits give low values
row,Compound,viability
1,CCCn1c(OC)nc2c1c(=O)n(C)c(=O)n2C,97%
2,CCOc1ccc(N(CC(=O)NC2CCCCC2)S(=O)(=O)c2c(C)noc2C)cc1,89%
3,CCSC1=C(C#N)C(c2ccccc2OC)CC(=O)N1 (stereo not drawn),91.6%
4,CC(C(=O)N1CC2(C)CC1CC(C)(C)C2)N1C(=O)c2ccccc2C1=O (stereo not drawn),83.5%
5,COc1cccc(NC(=O)c2ccco2)c1,98.7%
6,Cc1noc(C(=O)Nc2ccc3c(c2)OCO3)c1Cl,89.7%
7,Cc1cccc(C)c1OCc1nnc(SCC(=O)Nc2ccccc2F)o1,98.1%
8,Cc1ccccc1Cn1ccc(NC(=O)c2onc(C)c2Cl)n1,91.2%
9,O=C(CSc1ccc2nnc(-c3ccccc3)n2n1)N1CCN(c2ccccc2)CC1,93.8%
10,CCN(C1CCCCC1)S(=O)(=O)c1ccc(S(=O)(=O)N2CCN(CCC#N)CC2)cc1,85.9%
11,Cc1nnc(N2C(=O)C(O)=C(C(=O)c3ccco3)C2c2ccc(F)cc2)s1 (stereo not drawn),101%
12,CC1(C)CC(=O)C(C=NCC2CCNCC2)=C(O)C1,92.3%
13,CCOC(=O)C(C)Sc1nnc(Cc2cc(=O)[nH]c(=O)[nH]2)n1-c1ccc(Cl)cc1 (stereo not drawn),105%
14,O=C(CS(=O)(=O)Cc1ccccc1)Nc1nc2ccccc2s1,97.1%
